The full list was thinned out, with hits kept by preference.
BL2 CD40 inh – inhibitors of CD40-induced NF-kB signaling, primary screen, BL2 cells, luciferase reporter, single point. 0.94% of 83,000 active. CD40L-induced, 4 h. inhibition, % at 10 µM;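 active = mean inhibition of at least 50% with a set share of replicates also reaching that level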;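 also: 0% = neutral control wells and 100% = IKK inhibitor VII at 50 µM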
* = called active by the depositor; [ ] = another dose, or the depositor's remark.

SMILES | BL2 CD40 inh
O=C(Cc1ccccn1)N[C@H]1C=C[C@H](CC(=O)N2CCCCC2)O[C@@H]1CO | 1
CN1C(=O)c2cc(NC(=O)C3CC3)ccc2OC[C@@H]2O[C@H](CC(=O)NCc3ccccc3F)CC[C@@H]21 | -4
CNC[C@@H]1OCc2ccccc2-c2c(n(C)c3ccccc23)C(=O)N([C@H](C)CO)C[C@@H]1C | -4
O=C(C1CCCC1)N1CC(=O)N2[C@@H](CO)[C@@H](c3ccc(C#Cc4cccc(F)c4)cc3)[C@@H]2C1 | 5
COCCN(C[C@H]1N[C@H](CO)[C@H]1c1ccc(-c2ccc(F)cc2)cc1)C(C)=O | 10[25 µM]
CC(=O)N(C)c1ccc(NS(=O)(=O)Cc2ccccc2)cc1 | 8
Cc1ccc(-c2cc(-c3ccccc3)c(C#N)c(N)n2)o1 | 46*
CSc1nnc(NC(=O)c2nc(S(=O)(=O)Cc3ccccc3)ncc2Cl)s1 | 102*
N#Cc1ccc(-c2ccc(C3[C@@H]4CN(C(=O)c5cccnc5)C[C@H]3N4)cc2)cc1 (stereo partly specified) | 2[25 µM]
CCc1nnc(NC(=O)C2CCCN(C(=O)c3ccc(Cl)cc3)C2)s1 (stereo unspecified) | -40
COc1cccc(C#Cc2ccc3c(c2)[C@H]2[C@H](CCN2S(=O)(=O)c2ccc(C)cc2)[C@@H](CO)N3)c1 | 17[25 µM]
CC(C)C[C@@H](C=O)NC(=O)[C@H](CC(C)C)NC(=O)[C@H](CC(C)C)NC(=O)OCc1ccccc1 | 64*[25 µM]
CCCNC(=O)C[C@@H]1CC[C@H]2[C@H](COc3ccc(NC(=O)NCCC)cc3C(=O)N2C)O1 | 4
CCN1/C(=C/c2sc(-c3ccccc3C)c[n+]2C)Sc2ccccc21 | 68*
CCc1cnc(N2[C@H](C#N)[C@H](c3ccc(C#Cc4ccccc4F)cc3)[C@H]2CO)s1 | 73*[25 µM]
COCCCNC(=O)c1ccc([N+](=O)[O-])c(Cl)c1 | 21
CN1CCN(C(=O)C[C@@H]2CC[C@@H]3[C@H](COC[C@@H](O)CN3Cc3cccc(-c4ccncc4)c3)O2)CC1 | 2[25 µM]
C[C@@H]1CN([C@H](C)CO)C(=O)c2c(c3ccccc3n2C)-c2ccccc2CO[C@@H]1CN(C)C(=O)Nc1cccc(C(F)(F)F)c1 | 20[25 µM]
CCOc1ccc(OCCC(=O)Nc2ccc(F)cc2C)cc1 | 6
O=C(CC1CC1)N1CC2(C1)[C@H](c1ccccc1)[C@H](CO)N2C(=O)c1ccccn1 | -2[25 µM]
O=C(c1ccccc1)N1CC(=O)N2[C@H](CO)[C@H](c3ccc(-c4ccccc4)cc3)[C@@H]2C1 | -9[25 µM]
COc1ccc(C2(OC)Oc3cc(OC)ccc3C(=O)C2(O)OC)cc1 (stereo unspecified) | -1
N#C[C@H]1[C@@H](c2ccc(C#Cc3ccc(F)cc3)cc2)[C@H](CO)N1C(=O)Nc1ccc(F)cc1 | -12
Cc1nc2ccccn2c(=O)c1CCN1CCC(C(=O)c2ccc(F)cc2)CC1 | 5
O=C(Nc1ccc(F)cc1)N1C[C@@H]2[C@H](c3ccccc31)[C@@H](CO)N2C(=O)c1ccc(F)cc1 | -2
SMILES | BL2 CD40 inh
Cc1ccc(S(=O)(=O)CC(=O)N2CCN(c3ccc([N+](=O)[O-])cc3)CC2)cc1 | 22
C(=NN1CCCCCC1)c1ccc2ccccc2n1 | 77*
CC(C)Cc1ccc(C(C)CC2=CCC(CN(C)C)C2=O)cc1 (stereo unspecified) | 94*
O=C(NC1=NCCS1)c1ccc(N2CCCC2=O)cc1 | -32
CN(C)c1ccc(C=c2c3cc([N+](=O)[O-])ccc3n3c2cc(-c2ccccc2)[n+]3C)cc1 | 91*
Cc1cc(C)c(C(=O)N2CCC(N3CCC(C(=O)NC(C)C)CC3)CC2)o1 | 16
Cn1cnc(S(=O)(=O)N2C[C@H](O)COC[C@H]3O[C@H](CC(=O)NCc4cccc(F)c4)CC[C@@H]32)c1 | -1[25 µM]
Cc1cccc(S(=O)(=O)N(C)C[C@H]2OCc3ccccc3-c3c(n(C)c4ccccc34)C(=O)N([C@H](C)CO)C[C@@H]2C)c1 | 9
CC(=O)Nc1ccccc1OCC(=O)c1ccc2c(c1)OCO2 | -56
C[C@@H]1CN([C@@H](C)CO)C(=O)c2ccccc2-c2ccccc2CO[C@H]1CN(C)C(=O)c1ccncc1 | 2
Cc1cc(C)nc(NNS(=O)(=O)c2ccc(Cl)cc2)n1 | 3
O=C(c1ccc(Nc2nccc(-c3cc4ccccc4s3)n2)cc1)N1CCC(N2CCCC2)CC1 | 68*[25 µM]
COCC#Cc1ccc([C@H]2[C@H](CO)N3C(=O)CN(C(=O)CN4CCOCC4)C[C@@H]23)cc1 | -25[25 µM]
CCc1cc2c(=O)c(-c3ccc4c(c3)OCCO4)coc2c(CN2CCCCC2C)c1O (stereo unspecified) | 32*
C[C@H](CO)N1C[C@H](C)[C@@H](CN(C)C(=O)CCN(C)C)OCc2ccccc2-c2c(n(C)c3ccccc23)C1=O | -1
Cn1cnc([N+](=O)[O-])c1Oc1cccc2ccccc12 | 29
C[C@H]1CN([C@@H](C)CO)C(=O)c2c(c3ccccc3n2C)-c2ccccc2CO[C@H]1CN(C)Cc1ccc(C(F)(F)F)cc1 | 4
C[C@H](CO)N1C[C@H](C)[C@@H](CN(C)Cc2ccccc2C(F)(F)F)OCc2ccccc2-c2c(n(C)c3ccccc23)C1=O | 16[25 µM]
C[C@@H]1CCCCO[C@@H](CN(C)Cc2ccncc2)[C@H](C)CN([C@@H](C)CO)C(=O)c2cc(NS(=O)(=O)c3ccc(Cl)cc3)ccc2O1 | -8[25 µM]
NNC(=O)CCN1CCCCC1 | 6
O=S(=O)(c1cccc(F)c1)N1[C@@H]2CNC[C@H]1C2c1ccc(/C=C/c2ccccc2)cc1 (stereo partly specified) | -20
O=C(NCc1cccs1)c1ccc2nc([C@@H]3O[C@H](CO)[C@H](O)[C@H](O)[C@H]3O)[nH]c2c1 | 2
N#C[C@H]1[C@H](c2ccc(C#Cc3ccccc3F)cc2)[C@@H](CO)N1C(=O)C1CCCC1 | 56*
O=C(O)CCC(=O)OCCN(Cc1ccc(Oc2ccc([N+](=O)[O-])cc2)cc1)C(=O)C(Cl)Cl | 8
CO[C@H](C(=O)N(C)C[C@@H]1OCc2ccccc2-c2ccccc2C(=O)N([C@@H](C)CO)C[C@@H]1C)c1ccccc1 | -17[25 µM]
SMILES | BL2 CD40 inh
Cc1ccnc(NC(=O)c2cc3ccccc3o2)c1 | 88*
C[C@@H]1CN([C@@H](C)CO)C(=O)Cc2cc(NC(=O)Cc3cn(C)c4ccccc34)ccc2O[C@H]1CN(C)Cc1ccc(C(F)(F)F)cc1 | 66*[25 µM]
Cc1c(C(=O)N2CCCC(C(F)(F)F)C2)oc2ccccc12 (stereo unspecified) | -22
O=C(Nc1ccc(C(F)(F)F)cc1)N1C[C@@H]2N[C@H](C1)C2c1ccc(/C=C/c2ccccc2)cc1 (stereo partly specified) | 45
CC(C)C#Cc1ccc([C@H]2[C@@H](CO)N(C(=O)c3ccccn3)[C@H]2C#N)cc1 | 60*[25 µM]
O=C(C[C@@H]1CC[C@@H]2[C@H](COC[C@@H](O)CN2CCC(F)(F)F)O1)NCc1ccc(Oc2ccccc2)cc1 | 19
O=C(NC1CCC1)[C@@H]1[C@@H](CO)[C@@H]2Cn3c(ccc(-c4ccccc4F)c3=O)[C@@H]2N1Cc1cocn1 | -18[25 µM]
COc1cccc(NC(=O)N2CC(=O)N3[C@@H](CO)[C@H](c4ccc(C5=CCCCC5)cc4)[C@@H]3C2)c1 | 39[25 µM]
C[C@@H](NC(=O)C[C@H]1C[C@H]2c3cc(NS(=O)(=O)c4ccc(F)cc4)ccc3O[C@H]2[C@H](CO)O1)c1ccccc1 | -7[25 µM]
O=C(Cc1ccncc1)N1CC(=O)N2[C@@H](CO)[C@H](c3ccc(Br)cc3)[C@@H]2C1 | 0[25 µM]
O=C(c1cnccn1)N1CC(=O)N2[C@H](CO)[C@@H](c3ccc(/C=C/c4ccccc4)cc3)[C@H]2C1 | 14[25 µM]
N#C[C@@H]1[C@@H](c2ccccc2-c2ccccc2F)[C@H](CO)N1C(=O)c1cccc(F)c1 | -8[25 µM]
CC(=O)N1CC2([N+](=O)[O-])CN(C(C)=O)CC([N+](=O)[O-])(C1)C2(C)C | 5
COc1ccc(S(=O)(=O)Nc2ccc3c(c2)C(=O)N([C@H](C)CO)C[C@H](C)[C@H](CN(C)Cc2ccc(C(F)(F)F)cc2)OCCCC[C@@H](C)O3)cc1 | 30[25 µM]
O=C(CCN1CCCCC1)N[C@@H]1CC[C@H](CC(=O)N2CCC(Cc3ccccc3)CC2)O[C@@H]1CO | 1[25 µM]
CCC(=O)N[C@@H]1CC[C@@H](CC(=O)NCc2ccccc2F)O[C@@H]1CO | 6[25 µM]
COC(=O)c1ccc(CSc2nnc(-c3ccccc3)n2C)o1 | 10

From PubChem BioAssay
